{"source": "PubChem BioAssay (NCATS)", "key": {"[1]": {"biological_target": "Androgen receptor (Homo sapiens) (UniProt P10275)", "sequence (P10275 whole entry, looked up)": "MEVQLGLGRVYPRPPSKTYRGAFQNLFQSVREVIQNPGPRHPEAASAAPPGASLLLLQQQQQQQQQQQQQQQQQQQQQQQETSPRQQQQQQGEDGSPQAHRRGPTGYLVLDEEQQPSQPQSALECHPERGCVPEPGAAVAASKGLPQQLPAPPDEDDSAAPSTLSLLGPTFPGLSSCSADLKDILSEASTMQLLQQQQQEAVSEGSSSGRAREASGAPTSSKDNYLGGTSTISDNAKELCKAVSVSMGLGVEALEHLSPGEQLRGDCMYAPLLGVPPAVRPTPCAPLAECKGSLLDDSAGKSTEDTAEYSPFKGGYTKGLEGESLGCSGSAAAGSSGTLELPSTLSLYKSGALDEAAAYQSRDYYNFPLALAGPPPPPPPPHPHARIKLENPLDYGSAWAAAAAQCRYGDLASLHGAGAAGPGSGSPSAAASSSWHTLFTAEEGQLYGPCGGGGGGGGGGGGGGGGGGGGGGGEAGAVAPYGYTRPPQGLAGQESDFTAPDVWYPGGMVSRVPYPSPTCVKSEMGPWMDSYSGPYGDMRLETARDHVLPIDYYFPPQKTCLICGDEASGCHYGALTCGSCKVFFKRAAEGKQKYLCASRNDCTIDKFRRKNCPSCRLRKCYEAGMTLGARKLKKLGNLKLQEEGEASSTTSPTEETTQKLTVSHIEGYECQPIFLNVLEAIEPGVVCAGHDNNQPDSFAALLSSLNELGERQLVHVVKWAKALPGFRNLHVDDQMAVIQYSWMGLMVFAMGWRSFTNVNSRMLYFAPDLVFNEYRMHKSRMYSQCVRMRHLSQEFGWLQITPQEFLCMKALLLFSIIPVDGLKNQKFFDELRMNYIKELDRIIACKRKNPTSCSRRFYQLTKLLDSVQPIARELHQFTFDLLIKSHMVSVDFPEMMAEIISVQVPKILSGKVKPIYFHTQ", "assay": "qHTS assay for small molecule antagonists of androgen receptor signaling (AID 588516; active means well fitted curve in the direction sought with a large enough effect in the signal ratio, with a control signal flat, not every such curve was filed as active; the % refers to the signal ratio)", "in_short": "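HEK293 AR-UAS-bla cells, 10% dialyzed FBS medium; cpd titration + R1881 10 nM final, 16 h 37 C; CCF4 2 h RT; FRET ratio; IC50/efficacy via Hill fit.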"}, "[2]": {"biological_target": "Bile acid receptor (Homo sapiens) (UniProt Q96RI1)", "sequence (Q96RI1 whole entry, looked up)": "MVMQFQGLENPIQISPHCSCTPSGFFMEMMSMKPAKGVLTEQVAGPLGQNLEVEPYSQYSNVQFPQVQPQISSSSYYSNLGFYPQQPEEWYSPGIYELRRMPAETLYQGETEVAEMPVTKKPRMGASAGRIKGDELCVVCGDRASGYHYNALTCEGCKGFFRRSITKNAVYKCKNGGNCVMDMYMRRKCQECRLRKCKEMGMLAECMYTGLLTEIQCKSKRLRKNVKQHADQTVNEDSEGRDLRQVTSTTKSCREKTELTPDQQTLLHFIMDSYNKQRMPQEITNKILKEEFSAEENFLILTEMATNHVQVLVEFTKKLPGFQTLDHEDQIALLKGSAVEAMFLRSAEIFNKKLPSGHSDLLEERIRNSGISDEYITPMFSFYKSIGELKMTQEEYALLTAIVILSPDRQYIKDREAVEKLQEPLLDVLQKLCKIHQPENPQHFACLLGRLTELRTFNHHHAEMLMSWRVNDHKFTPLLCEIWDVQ", "assay": "qHTS assay for small molecule antagonists of farnesoid X receptor signaling (AID 588526); further: potency means the concentration at half of the fitted maximal effect", "in_short": "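Antagonist mode: titrated compounds tested against chenodeoxycholic acid stimulation (normalized to 50 uM CDCA and DMSO) in GeneBLAzer HEK293T cells for 16 h. Beta-lactamase read by CCF4 fluorescence; IC50 from Hill fits.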"}, "[3]": {"biological_target": "Peroxisome proliferator-activated receptor gamma (Homo sapiens) (UniProt P37231)", "sequence (P37231 whole entry, looked up)": "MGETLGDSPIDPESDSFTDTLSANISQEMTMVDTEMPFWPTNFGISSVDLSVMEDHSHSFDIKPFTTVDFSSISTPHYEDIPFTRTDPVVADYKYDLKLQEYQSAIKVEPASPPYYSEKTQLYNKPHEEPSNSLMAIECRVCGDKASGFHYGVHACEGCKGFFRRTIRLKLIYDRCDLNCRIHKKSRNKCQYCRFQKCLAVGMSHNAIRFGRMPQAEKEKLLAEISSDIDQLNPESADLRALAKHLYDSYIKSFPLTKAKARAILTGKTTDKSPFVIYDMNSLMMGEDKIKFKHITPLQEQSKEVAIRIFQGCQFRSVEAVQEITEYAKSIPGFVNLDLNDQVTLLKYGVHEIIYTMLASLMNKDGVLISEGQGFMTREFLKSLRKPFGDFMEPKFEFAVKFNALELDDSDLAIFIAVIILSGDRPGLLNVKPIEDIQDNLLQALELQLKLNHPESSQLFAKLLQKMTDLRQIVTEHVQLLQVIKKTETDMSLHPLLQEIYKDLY", "assay": "qHTS assay for small molecule antagonists of peroxisome proliferator-activated receptor gamma signaling (AID 588537; active means well fitted inhibition curve with a large enough effect in the signal ratio, with a control signal flat, not every such curve was filed as active; the % refers to the signal ratio; further: potency means the concentration at half of the fitted maximal effect)", "in_short": "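PPARγ-UAS-bla HEK293 cells (3000/well) in 1% charcoal/dextran-stripped FBS are treated with compound, then stimulated with 50 nM rosiglitazone for 16 h at 37 °C. Read-out is CCF4 β-lactamase fluorescence after 2 h at RT. IC50 comes from Hill fits normalised to rosiglitazone and DMSO.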"}, "[4]": {"biological_target": "Vitamin D3 receptor (Homo sapiens) (UniProt P11473)", "assay": "qHTS assay for small molecule antagonists of vitamin D receptor signaling (AID 588541);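 further: receptor activated by calcitriol during compound treatment; series mostly up to about 77 µM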", "in_short": "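VDR-UAS-bla HEK293T cells in 2% charcoal-stripped FBS were stimulated with 1-alpha,25-dihydroxyvitamin D3 (3 nM final) plus compound for 16 h at 37 C. The beta-lactamase CCF4 readout was normalized to 50 nM agonist and DMSO, and Hill fits gave IC50.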"}, "[5]": {"biological_target": "Vitamin D3 receptor (Homo sapiens) (UniProt P11473)", "assay": "qHTS assay for small molecule agonists of vitamin D receptor signaling (AID 588543)", "in_short": "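β-lactamase reporter, VDR-UAS-bla HEK293T, agonist mode. Cells plated 5 h at 37 °C, compound titration 16 h at 37 °C, CCF4 dye 2 h RT, ratio 460/530 nm. Hill fit → EC50, efficacy vs 50 nM 1α,25-(OH)2D3.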"}, "[6]": {"assay": "qHTS assay for small molecule agonists of retinoid X receptor alpha signaling (AID 588544)", "conditions": "HEK293T RXRa-UAS-bla, beta-lactamase reporter, 18 h; 530 nm emission"}, "[7]": {"assay": "qHTS assay for small molecule antagonists of peroxisome proliferator-activated receptor delta signaling (AID 588535; active means well fitted inhibition curve with a large enough effect in the signal ratio, with a control signal flat, not every such curve was filed as active; the % refers to the signal ratio;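 on max response: cells co-treated with a PPAR-delta agonist as stimulator during compound exposure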)", "conditions": "HEK293T PPARd-UAS-bla, beta-lactamase FRET ratio, 18 h; 460 nm channel", "in_short": "(§1)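 Antagonist-mode beta-lactamase reporter (GeneBLAzer PPAR-delta-UAS-bla) in HEK293T cells, 2% charcoal/dextran FBS, 4000 cells/well. Compound titrations, 18 h at 37 C; CCF4 ratio read, IC50 and efficacy from Hill fits.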"}, "[8]": {"biological_target": "Peroxisome proliferator-activated receptor delta (Homo sapiens) (UniProt Q03181)", "sequence (Q03181 whole entry, looked up)": "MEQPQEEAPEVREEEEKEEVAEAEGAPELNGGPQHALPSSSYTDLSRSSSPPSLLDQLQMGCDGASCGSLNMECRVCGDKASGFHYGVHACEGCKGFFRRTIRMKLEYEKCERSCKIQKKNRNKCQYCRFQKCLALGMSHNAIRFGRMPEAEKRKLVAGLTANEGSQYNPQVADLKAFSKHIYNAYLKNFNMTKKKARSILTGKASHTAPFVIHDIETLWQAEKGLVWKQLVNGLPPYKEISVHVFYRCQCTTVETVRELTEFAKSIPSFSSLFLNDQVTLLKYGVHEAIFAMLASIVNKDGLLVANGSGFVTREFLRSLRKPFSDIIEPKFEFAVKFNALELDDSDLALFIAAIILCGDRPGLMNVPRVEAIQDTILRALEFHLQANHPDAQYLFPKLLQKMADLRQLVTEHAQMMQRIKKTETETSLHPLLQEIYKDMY", "assay": "qHTS assay for small molecule antagonists of peroxisome proliferator-activated receptor delta signaling (AID 588535)", "in_short": "as §1"}, "[9]": {"biological_target": "Glucocorticoid receptor (Homo sapiens) (UniProt P04150)", "sequence (P04150 whole entry, looked up)": "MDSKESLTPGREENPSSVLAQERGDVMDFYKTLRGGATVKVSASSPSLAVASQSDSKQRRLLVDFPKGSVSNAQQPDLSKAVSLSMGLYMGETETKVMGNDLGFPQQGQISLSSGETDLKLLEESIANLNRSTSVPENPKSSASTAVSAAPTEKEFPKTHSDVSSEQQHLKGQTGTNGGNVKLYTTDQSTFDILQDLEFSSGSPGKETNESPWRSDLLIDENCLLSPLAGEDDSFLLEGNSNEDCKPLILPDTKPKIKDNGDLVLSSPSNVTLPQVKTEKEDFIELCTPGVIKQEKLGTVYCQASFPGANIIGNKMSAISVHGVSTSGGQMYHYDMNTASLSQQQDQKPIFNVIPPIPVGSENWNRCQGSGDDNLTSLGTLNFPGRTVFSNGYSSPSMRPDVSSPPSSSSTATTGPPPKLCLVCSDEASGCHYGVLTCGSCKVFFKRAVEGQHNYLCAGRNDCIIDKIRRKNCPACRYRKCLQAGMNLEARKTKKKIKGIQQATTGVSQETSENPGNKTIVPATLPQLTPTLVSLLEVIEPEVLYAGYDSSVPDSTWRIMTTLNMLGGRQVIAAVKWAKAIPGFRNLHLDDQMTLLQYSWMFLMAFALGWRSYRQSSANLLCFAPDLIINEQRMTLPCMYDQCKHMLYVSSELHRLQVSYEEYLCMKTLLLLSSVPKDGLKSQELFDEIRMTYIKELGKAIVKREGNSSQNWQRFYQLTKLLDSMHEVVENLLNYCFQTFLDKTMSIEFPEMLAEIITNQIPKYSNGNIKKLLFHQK", "assay": "qHTS assay for small molecule agonists of glucocorticoid receptor signaling (AID 588532; active means well fitted curve in the direction sought with a large enough effect in the signal ratio, with a control signal flat; the % refers to the signal ratio)", "conditions": "HeLa MMTV-bla, beta-lactamase ratio, agonist, 18 h; stronger effect = higher value; percent of dexamethasone control, DMSO zero", "in_short": "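Cells were plated and rested 3-5 h at 37 C, compounds were added in titration and incubated 18 h, then CCF4 substrate was loaded for 2 h at RT before reading blue/green fluorescence. EC50 came from Hill-equation fitting.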"}, "[10]": {"biological_target": "Glucocorticoid receptor (Homo sapiens) (UniProt P04150)", "assay": "qHTS assay for small molecule antagonists of glucocorticoid receptor signaling (AID 588533; active means well fitted inhibition curve with a large enough effect in the signal ratio, with a control signal flat, not every such curve was filed as active; the % refers to the signal ratio)", "in_short": "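Antagonist-mode qHTS: compound titrations added to GRE-bla HeLa cells, then dexamethasone 2 nM final; 18 h, 37 C. CCF4 FRET fluorescence normalized to dexamethasone and DMSO; IC50 from Hill fit.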"}}, "note": "Several values for one entry are separate records, joined by “and”; a condition that tells them apart may be missing. Equal values may be shown once. Inconclusive results are not listed. Entries that show only a call come without a potency. Activity calls are given as the source filed them. Unless noted, the call rests on the fitted dose curve. Numbered stars: 1 amine (or outer) side, 2 acyl side, 3 side chain; on linkers, the order of the positions; unused ones are H or OH. Bridge positions count the residues as written; N and C are the ends. Square brackets hold non-standard residues; d marks the D form. Peptide text beside a SMILES is read from it. I, II: the chains in the order shown. Actinocin(9to1) = Cc1c2oc3c(C)ccc(C(=O)[*:1])c3nc-2c(C(=O)[*:2])c(N)c1=O; NMeV = CN[C@H](C(=O)O)C(C)C; Sar = CNCC(=O)O; further: potency means the concentration at half of the fitted maximal effect", "data": [{"compound": "Cc1cc(=O)n(-c2ccccc2)n1C", "values": [{"measurement": "outcome", "setting": "[1]", "value": "inactive"}, {"measurement": "Potency", "setting": "[2]", "value": "inactive"}, {"measurement": "Potency", "setting": "[3]", "value": "inactive"}, {"measurement": "Potency", "setting": "[4]", "value": "inactive"}, {"measurement": "outcome", "setting": "[5]", "value": "inactive"}, {"measurement": "max response", "setting": "[6]", "value": -30.7, "unit": "%"}]}, {"compound": "C=CCc1ccc(O)c(OC)c1", "values": [{"measurement": "max response", "setting": "[7]", "value": "11.6% and 2.37%"}, {"measurement": "Potency", "setting": "[8]", "value": "inactive"}, {"measurement": "Potency", "setting": "[3]", "value": "inactive"}, {"measurement": "max response", "setting": "[6]", "value": "-13.4% and -16.3%"}]}, {"compound": "CC(O)C(=O)O", "note": "(stereo not given)", "values": [{"measurement": "Potency", "setting": "[2]", "value": "inactive"}, {"measurement": "max response", "setting": "[7]", "value": -0.0545, "unit": "%"}, {"measurement": "Potency", "setting": "[8]", "value": "inactive"}, {"measurement": "Potency", "setting": "[4]", "value": "inactive"}, {"measurement": "outcome", "setting": "[5]", "value": "inactive"}, {"measurement": "max response", "setting": "[6]", "value": -16.3, "unit": "%"}]}, {"compound": "Oc1ccc(Cl)cc1Sc1cc(Cl)ccc1O", "values": [{"measurement": "Potency", "setting": "[4]", "value": "inactive"}, {"measurement": "outcome", "setting": "[5]", "value": "inactive"}]}, {"compound": "CC/C(=C(/CC)c1ccc(O)cc1)c1ccc(O)cc1", "values": [{"measurement": "Potency", "setting": "[2]", "value": "44.7 µM (active) and 39.8 µM (active)"}, {"measurement": "activation", "setting": "[9]", "value": "-20.1% (inactive)"}, {"measurement": "Potency", "setting": "[4]", "value": "inactive"}, {"measurement": "outcome", "setting": "[5]", "value": "inactive"}, {"measurement": "max response", "setting": "[6]", "value": -0.375, "unit": "%"}]}, {"compound": "C[C@]12CC[C@@H]3c4ccc(O)cc4CC[C@H]3[C@@H]1CC[C@@H]2O", "values": [{"measurement": "activation", "setting": "[9]", "value": "-6.54% (inactive)"}, {"measurement": "Potency", "setting": "[10]", "value": "7.08 µM (active)"}, {"measurement": "Potency", "setting": "[3]", "value": "39.8 µM (active)"}, {"measurement": "Potency", "setting": "[4]", "value": "inactive"}, {"measurement": "outcome", "setting": "[5]", "value": "inactive"}, {"measurement": "max response", "setting": "[6]", "value": 6.82, "unit": "%"}]}, {"compound": "C=C(CC)C(=O)c1ccc(OCC(=O)O)c(Cl)c1Cl", "values": [{"measurement": "activation", "setting": "[9]", "value": "-8.92% (inactive)"}]}, {"compound": "Oc1ccc(O)cc1", "values": [{"measurement": "activation", "setting": "[9]", "value": "-0.636% (inactive)"}]}, {"compound": "Cc1c2oc3c(C)ccc(C(=O)N[C@@H]4C(=O)N[C@H](C(C)C)C(=O)N5CCC[C@H]5C(=O)N(C)CC(=O)N(C)[C@@H](C(C)C)C(=O)O[C@@H]4C)c3nc-2c(C(=O)N[C@@H]2C(=O)N[C@H](C(C)C)C(=O)N3CCC[C@H]3C(=O)N(C)CC(=O)N(C)[C@@H](C(C)C)C(=O)O[C@@H]2C)c(N)c1=O", "note": "(I: T[dV]P[Sar][NMeV] / II: T[dV]P[Sar][NMeV]; ester I:1-I:C, II:1-II:C; linker I:N-II:N via Actinocin(9to1))", "values": [{"measurement": "Potency", "setting": "[10]", "value": "126 nM (active) and 112 nM (active)"}, {"measurement": "outcome", "setting": "[5]", "value": "inactive"}]}, {"compound": "C[C@H]1C[C@H]2[C@@H]3CCC4=CC(=O)C=C[C@]4(C)[C@@]3(Cl)[C@@H](O)C[C@]2(C)[C@@]1(O)C(=O)CO", "values": [{"measurement": "Potency", "setting": "[10]", "value": "inactive"}, {"measurement": "Potency", "setting": "[3]", "value": "inactive"}, {"measurement": "Potency", "setting": "[4]", "value": "inactive"}, {"measurement": "outcome", "setting": "[5]", "value": "inactive"}]}, {"compound": "Oc1c(Cl)cc(Cl)cc1Sc1cc(Cl)cc(Cl)c1O", "values": [{"measurement": "outcome", "setting": "[5]", "value": "inactive"}]}, {"compound": "CCCCCCc1ccc(O)cc1O", "values": [{"measurement": "outcome", "setting": "[1]", "value": "inactive"}, {"measurement": "activation", "setting": "[9]", "value": "-1.17% (inactive) and 14.5% (inactive)"}, {"measurement": "Potency", "setting": "[10]", "value": "inactive"}, {"measurement": "Potency", "setting": "[4]", "value": "inactive"}, {"measurement": "outcome", "setting": "[5]", "value": "inactive"}, {"measurement": "max response", "setting": "[6]", "value": "-14.8% and 0.183%"}]}, {"compound": "CC(C)(Oc1ccc(Cl)cc1)C(=O)O", "values": [{"measurement": "Potency", "setting": "[10]", "value": "inactive"}, {"measurement": "Potency", "setting": "[3]", "value": "inactive"}, {"measurement": "Potency", "setting": "[4]", "value": "inactive"}, {"measurement": "outcome", "setting": "[5]", "value": "inactive"}, {"measurement": "max response", "setting": "[6]", "value": -16.7, "unit": "%"}]}, {"compound": "CN(C)/N=N/c1nc[nH]c1C(N)=O", "values": [{"measurement": "Potency", "setting": "[2]", "value": "inactive"}, {"measurement": "activation", "setting": "[9]", "value": "-5.55% (inactive)"}, {"measurement": "max response", "setting": "[7]", "value": 24, "unit": "%"}, {"measurement": "Potency", "setting": "[8]", "value": "inactive"}, {"measurement": "Potency", "setting": "[3]", "value": "inactive"}, {"measurement": "max response", "setting": "[6]", "value": 27.5, "unit": "%"}]}]}
